The values that follow come from PubChem BioAssay.

Broadly, the viability is a read-out of living cells in per cent, often relative to untreated cells.

“And” between values parts separate entries of the source, which are not always exact repeats. Identical values can stand only once. The source made the active and inactive calls. Unless noted, no stated cut-off is given here; in the data, active means parasite load remaining mostly below about 12% (no sharp cut-off); inactive means mostly above about 10%.

One assay in a line: P. berghei load reduction in hepatocytes – cell-based, HepG2, luciferase luminescence, HepG2 viability, primary screen (AID 624349).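 Further: 100% = mean of DMSO negative control wells on the same plate.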 To be noted: P. berghei liver stage in HepG2, luciferase luminescence, concentration not given here; parasite load remaining: stronger effect = lower value; viability: measured here: HepG2 viability without parasites.
As for `CCC(=O)O[C@H]1CCC2C3CCc4cc(O)ccc4C3CC[C@@]21C` (stereo partly specified), the parasite load remaining was 105% (inactive) and 44.5% (inactive); the viability is 66.4% and 92.8%.

Consider `CC(C)CC(=O)N[C@H](C(=O)NC(C(=O)NC(CC(C)C)[C@@H](O)CC(=O)N[C@@H](C)C(=O)N[C@@H](CC(C)C)[C@@H](O)CC(=O)O)C(C)C)C(C)C` (stereo partly specified), for which the viability amounted to 180% and the parasite load remaining was 20.9% (inactive).

In the case of `CC(=O)N[C@@H]1[C@@H](O[C@H](C)C(=O)O)[C@H](O)[C@@H](CO)O[C@@H]1O`, the parasite load remaining was 112% (inactive) and the viability is 105%.

For `CNS(=O)(=O)c1ccc(NC(=O)c2ccccc2C(=O)O)cc1` (tested in a mixture with another compound), the viability stood at 106% and the parasite load remaining was 59.7% (inactive).

`CN1CC[C@]23c4ccccc4N[C@H]1[C@]21CCN(C)[C@H]3Nc2ccccc21`: the viability turned out to be 96.8% and the parasite load remaining is 122% (inactive).

For the compound `c1ccc(-c2[nH]ncc2-c2ccnc3ccccc23)nc1`, the viability is 62.8% and the parasite load remaining is 38% (inactive).

For the compound `C[C@H]1[C@H](C)CC[C@]2(C(=O)O[C@@H]3O[C@H](COC4O[C@H](CO)[C@@H](OC5O[C@@H](C)[C@H](O)[C@@H](O)[C@H]5O)[C@H](O)[C@H]4O)[C@@H](O)[C@H](O)[C@H]3O)CC[C@]3(C)C(=CC[C@@H]4[C@@]5(C)C[C@@H](O)[C@H](O)[C@@](C)(CO)C5CC[C@]43C)[C@H]12` (stereo partly specified), the viability was determined as 74.2% and the parasite load remaining is 109% (inactive).

For the compound `CCOCCOCCOCCOCCOCCOCCOCCOCCOCCO` (tested in a mixture with another compound), the parasite load remaining is 30.7% (inactive) and the viability is 102%.

With `CC[N+]1(C)[C@@H]2CC[C@H]1CC(OC(=O)[C@H]1CCC(C(=O)OC3C[C@H]4CC[C@@H](C3)[N+]4(C)CC)(c3ccccc3)c3ccccc31)C2` (stereo partly specified), the parasite load remaining was 96.6% (inactive) and the viability turned out to be 101%.

`Oc1cccc(-c2nc(N3CCOCC3)c3sccc3n2)c1`: the parasite load remaining was 50.9% (inactive) and the viability came out at 83.2%.

`CC(C)(CO)C(O)C(=O)NCCC(=O)O` (stereo unspecified): the parasite load remaining was 190% (inactive) and the viability was 105%.

As to `CC12CCC3c4ccc(OC(=O)c5ccccc5)cc4CCC3C1CCC2O` (stereo unspecified), the viability was 95.7% and the parasite load remaining was 35.5% (inactive).

With `Nc1ncnc2c1c(I)cn2[C@@H]1O[C@H](CO)[C@H](O)C1O` (stereo partly specified), the viability came out at 64.4% and the parasite load remaining is 129% (inactive).

For `c1ccc2c3c([nH]c2c1)[C@H]1C2CCC([C@@H]4CCCN[C@H]24)N1CC3` (stereo partly specified), the parasite load remaining is 89.2% (inactive) and the viability turned out to be 93.6%.

Regarding `CO[C@H]1C[C@H](O[C@H]2[C@H](C)[C@@H](OC3O[C@H](C)C[C@H](N(C)C)[C@H]3OC(C)=O)[C@@H](C)C[C@]3(CO3)C(=O)[C@H](C)[C@@H](OC(C)=O)[C@@H](C)[C@@H](C)OC(=O)[C@@H]2C)O[C@@H](C)[C@@H]1OC(C)=O` (stereo partly specified), the parasite load remaining is 45.4% (inactive) and 43.2% (inactive); the viability was 71.3% and 92%.

`CC(=O)OCC(=O)[C@@]1(O)CC[C@H]2[C@@H]3CCC4=CC(=O)CC[C@]4(C)C3(F)C(=O)C[C@@]21C` (stereo partly specified): the parasite load remaining is 49% (inactive) and the viability amounted to 46.2%.

Take `CN(C)c1ccc(O)c2c1CC1CC3[C@@H](N(C)C)C(=O)C(C(N)=O)=C(O)[C@]3(O)C(=O)C1=C2O` (stereo partly specified): the parasite load remaining was 53.7% (inactive) and the viability turned out to be 42.6%.

`CCC(C)[C@H]1O[C@]2(CC[C@@H]1C)C[C@@H]1C[C@@H](C/C=C(\C)[C@@H](OC3C[C@H](OC)C(O[C@H]4C[C@H](OC)[C@@H](O)[C@H](C)O4)[C@H](C)O3)[C@@H](C)/C=C/C=C3\CO[C@@H]4[C@H](O)C(C)=C[C@@H](C(=O)O1)[C@]34O)O2` (stereo partly specified): the parasite load remaining is 54.4% (inactive) and the viability turned out to be 90.4%.

Regarding `CCC(C)N1CCC2(CC1)N=c1c(c3c4c5c(C)c(O)c3c(O)c1=NC(=O)/C(C)=C/C=C/[C@H](C)[C@H](O)[C@@H](C)[C@@H](O)[C@@H](C)[C@H](OC(C)=O)[C@H](C)[C@@H](OC)/C=C/O[C@@](C)(O5)C4=O)N2` (stereo partly specified), the viability was 74.8% and the parasite load remaining is 81.4% (inactive).

For `CCOC(=O)Oc1c(OC)cc(C(=O)O[C@@H]2C[C@@H]3CN4CCc5c([nH]c6cc(OC)ccc56)[C@H]4C[C@@H]3[C@H](C(=O)OC)[C@H]2OC)cc1OC`, the parasite load remaining was -14.9% (active) and the viability stood at 98.5%.

As to `CO[C@H]1CC(O[C@@H]2/C(C)=C/C[C@@H]3C[C@@H](C[C@]4(CC[C@H](C)[C@@H](C5CCCCC5)O4)O3)OC(=O)[C@@H]3C=C(C)/C(=N/O)[C@H]4OC/C(=C\C=C\[C@@H]2C)[C@]43O)O[C@@H](C)C1O` (stereo partly specified), the viability was 86.8% and 106%; the parasite load remaining is 170% (inactive) and 47% (inactive).

In the case of `COC(=O)[C@@H]1CC(=O)O[C@H](C)C/C=C/C=C/[C@H](O)[C@H](C)C[C@H](CC=O)[C@H](OC2O[C@H](C)[C@@H](OC3C[C@@](C)(O)[C@@H](OC(=O)CC(C)C)[C@H](C)O3)[C@H](N(C)C)[C@H]2O)[C@H]1OC` (stereo partly specified), the viability is 138% and the parasite load remaining is 340% (inactive).

A short description of another assay: viability loss with induced miR-34 in A549 – imaging, A549 dox-inducible miR-34, nuclei and caspase counts, primary screen (AID 1347080;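 active means compounds whose cell count with miR-34 switched on is under 0.7 times the count with it off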). As to conditions: A549 miR-34 inducible, Hoechst nuclei count, 48 h; stronger effect = lower value; cell number ratio, induced over uninduced.
For `CCC(=O)O[C@H]1CCC2C3CCc4cc(O)ccc4C3CC[C@@]21C` (stereo partly specified), the fold change was 0.912 (inactive).

Turning to `CC(C)CC(=O)N[C@H](C(=O)NC(C(=O)NC(CC(C)C)[C@@H](O)CC(=O)N[C@@H](C)C(=O)N[C@@H](CC(C)C)[C@@H](O)CC(=O)O)C(C)C)C(C)C` (stereo partly specified), the fold change is 0.937 (inactive).

Turning to `CC(=O)N[C@@H]1[C@@H](O[C@H](C)C(=O)O)[C@H](O)[C@@H](CO)O[C@@H]1O`, the fold change was 0.861 (inactive).

With `CNS(=O)(=O)c1ccc(NC(=O)c2ccccc2C(=O)O)cc1` (tested in a mixture with another compound), the fold change is 0.903 (inactive).

With `CN1CC[C@]23c4ccccc4N[C@H]1[C@]21CCN(C)[C@H]3Nc2ccccc21`, the fold change is 0.926 (inactive).

In the case of `c1ccc(-c2[nH]ncc2-c2ccnc3ccccc23)nc1`, the fold change was 0.893 (inactive).

For `C[C@H]1[C@H](C)CC[C@]2(C(=O)O[C@@H]3O[C@H](COC4O[C@H](CO)[C@@H](OC5O[C@@H](C)[C@H](O)[C@@H](O)[C@H]5O)[C@H](O)[C@H]4O)[C@@H](O)[C@H](O)[C@H]3O)CC[C@]3(C)C(=CC[C@@H]4[C@@]5(C)C[C@@H](O)[C@H](O)[C@@](C)(CO)C5CC[C@]43C)[C@H]12` (stereo partly specified), the fold change was 0.957 (inactive).

For the compound `CCOCCOCCOCCOCCOCCOCCOCCOCCOCCO` (tested in a mixture with another compound), the fold change is 0.959 (inactive).

Turning to `CC[N+]1(C)[C@@H]2CC[C@H]1CC(OC(=O)[C@H]1CCC(C(=O)OC3C[C@H]4CC[C@@H](C3)[N+]4(C)CC)(c3ccccc3)c3ccccc31)C2` (stereo partly specified), the fold change was 0.889 (inactive).

In the case of `Oc1cccc(-c2nc(N3CCOCC3)c3sccc3n2)c1`, the fold change was 0.851 (inactive).

`CC(C)(CO)C(O)C(=O)NCCC(=O)O` (stereo unspecified): the fold change was 0.839 (inactive).

For the compound `CC12CCC3c4ccc(OC(=O)c5ccccc5)cc4CCC3C1CCC2O` (stereo unspecified), the fold change is 0.833 (inactive).

`Nc1ncnc2c1c(I)cn2[C@@H]1O[C@H](CO)[C@H](O)C1O` (stereo partly specified): the fold change is 1.01 (inactive).

Regarding `c1ccc2c3c([nH]c2c1)[C@H]1C2CCC([C@@H]4CCCN[C@H]24)N1CC3` (stereo partly specified), the fold change was 0.865 (inactive).

On to `CO[C@H]1C[C@H](O[C@H]2[C@H](C)[C@@H](OC3O[C@H](C)C[C@H](N(C)C)[C@H]3OC(C)=O)[C@@H](C)C[C@]3(CO3)C(=O)[C@H](C)[C@@H](OC(C)=O)[C@@H](C)[C@@H](C)OC(=O)[C@@H]2C)O[C@@H](C)[C@@H]1OC(C)=O` (stereo partly specified), for which the fold change was 0.885 (inactive).

Consider `CC(=O)OCC(=O)[C@@]1(O)CC[C@H]2[C@@H]3CCC4=CC(=O)CC[C@]4(C)C3(F)C(=O)C[C@@]21C` (stereo partly specified), for which the fold change is 0.875 (inactive).

In the case of `CN(C)c1ccc(O)c2c1CC1CC3[C@@H](N(C)C)C(=O)C(C(N)=O)=C(O)[C@]3(O)C(=O)C1=C2O` (stereo partly specified), the fold change was 0.679 (active).

`CCC(C)[C@H]1O[C@]2(CC[C@@H]1C)C[C@@H]1C[C@@H](C/C=C(\C)[C@@H](OC3C[C@H](OC)C(O[C@H]4C[C@H](OC)[C@@H](O)[C@H](C)O4)[C@H](C)O3)[C@@H](C)/C=C/C=C3\CO[C@@H]4[C@H](O)C(C)=C[C@@H](C(=O)O1)[C@]34O)O2` (stereo partly specified): the fold change was 1.04 (inactive).

Take `CCC(C)N1CCC2(CC1)N=c1c(c3c4c5c(C)c(O)c3c(O)c1=NC(=O)/C(C)=C/C=C/[C@H](C)[C@H](O)[C@@H](C)[C@@H](O)[C@@H](C)[C@H](OC(C)=O)[C@H](C)[C@@H](OC)/C=C/O[C@@](C)(O5)C4=O)N2` (stereo partly specified): the fold change was 0.966 (inactive).

On to `CCOC(=O)Oc1c(OC)cc(C(=O)O[C@@H]2C[C@@H]3CN4CCc5c([nH]c6cc(OC)ccc56)[C@H]4C[C@@H]3[C@H](C(=O)OC)[C@H]2OC)cc1OC`, for which the fold change is 0.795 (inactive).

Regarding `CO[C@H]1CC(O[C@@H]2/C(C)=C/C[C@@H]3C[C@@H](C[C@]4(CC[C@H](C)[C@@H](C5CCCCC5)O4)O3)OC(=O)[C@@H]3C=C(C)/C(=N/O)[C@H]4OC/C(=C\C=C\[C@@H]2C)[C@]43O)O[C@@H](C)C1O` (stereo partly specified), the fold change is 0.877 (inactive).

Consider `COC(=O)[C@@H]1CC(=O)O[C@H](C)C/C=C/C=C/[C@H](O)[C@H](C)C[C@H](CC=O)[C@H](OC2O[C@H](C)[C@@H](OC3C[C@@](C)(O)[C@@H](OC(=O)CC(C)C)[C@H](C)O3)[C@H](N(C)C)[C@H]2O)[C@H]1OC` (stereo partly specified), for which the fold change is 0.948 (inactive).
